Screens as filed in PubChem.
tim23-1 inh – tim23-1 yeast growth inhibition | inhibition, % at 20 µM | AID 463212 | 330,000 tested, 1.3% active | S. cerevisiae tim23-1 growth, BacTiter-Glo luminescence, 24 h;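 active = growth inhibition of the mutant yeast at or above 50%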;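 note: temperature-sensitive mutant grown at 25 °C; plate controls were DMSO-treated mutant yeast for no effect and medium wells lacking yeast for full effect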
PfHsp90 set2 – growth inhibition of yeast expressing Plasmodium Hsp90; S. cerevisiae expressing PfHsp90, BacTiter-Glo ATP, 48 h; yeast lacking PDR1 and PDR3 efflux regulators; inhibition, % at 9.4 µM; 310,000 tested, 0.32% active; AID 504621;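 active = every replicate shows inhibition above about 80%, whatever the replicate mean, limit read from the data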;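 note: 0% = DMSO neutral controls and 100% = 20 µM radicicol positive controls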
TIM10 inh – growth inhibitors of TIM10 yeast strain; S. cerevisiae TIM10 strain growth, BacTiter-Glo luminescence, 24 h; inhibition, % at 10 µM; 330,000 tested, 1.4% active; AID 463195;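 active = inhibition of 40% or more at the single tested concentration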;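 note: wild-type TIM10 isogenic control strain grown at permissive 25 °C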
tim10-1 inh – tim10-1 yeast growth inhibition. S. cerevisiae tim10-1 ts strain growth, BacTiter-Glo, 24 h. inhibition, % at 20 µM. 330,000 tested, 2.2% active. AID 463190;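 active = inhibition of at least 40%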;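 note: mutant grown at 25 °C; 0% = DMSO wells with yeast and 100% = wells holding no yeast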
NALP1 inh – blocks the NALP1 inflammasome reconstituted in yeast. 280,000 tested, 0.61% active. S. cerevisiae NALP1/ASC/caspase-1 growth, X-gal OD620, 72 h. inhibition, % at 10 µM; in the data active = inhibition mostly above about 24%, no sharp cut-off; inactive = mostly below about 32%
NLRP3 yeast inh – blocks the NALP3 inflammasome reconstituted in yeast. inhibition, % at 10 µM. 330,000 tested, 0.39% active. AID 2825. Yeast reconstituted NLRP3/ASC/caspase-1, beta-gal luminescence, 24 h;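 active = inhibition of 50% or more; inactive = inhibition below 50%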;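 note: plate controls were induced DMSO wells for no effect and uninduced yeast grown without galactose for full effect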
TIM10 conf – confirmation of TIM10 yeast growth inhibitors; AID 463215; 4,600 tested, 63% active; S. cerevisiae tim10 strain growth, BacTiter-Glo luminescence, 24 h; shares compounds with TIM10 inh; inhibition, % at 10 µM;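 active = inhibition of yeast growth at or above a set limit in either of two replicates at 10 µM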;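 note: this counterscreen used the strain with wild-type TIM10; 0% = yeast with DMSO and 100% = medium wells lacking yeast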
tim23-1 confirm – tim23-1 yeast growth inhibition, confirmed; shares compounds with tim23-1 inh; S. cerevisiae tim23-1 growth, BacTiter-Glo luminescence, 24 h; 4,400 tested, 83% active; inhibition, % at 20 µM; AID 463218;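 active = inhibition above about 39% in either of two replicate wells at 20 µM, limit read from the data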;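 note: temperature-sensitive tim23-1 mutant grown at 25 °C; 0% = DMSO wells with yeast and 100% = medium wells without yeast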
Starred values were filed as active, the others as inactive; ? = inconclusive; / = no result shown. This is a sample that favours compounds with a hit; in the whole collection about 4.1% have one here.

SMILES	tim23-1 inh	PfHsp90 set2	TIM10 inh	tim10-1 inh	NALP1 inh	NLRP3 yeast inh	tim23-1 confirm	others
Cc1cc2n(n1)C(c1ccc(N(C)C)cc1)Nc1ccccc1-2 (stereo not given)	55*	/	40*	34	16	14	64*	TIM10 conf=34*
CCOc1nc(-c2ccncc2)nc2ccccc12	57*	-40	58*	29	-7	42	54*	TIM10 conf=44*
CC1=C(C#N)c2nc(N)c(C#N)c(C)c2/C1=C\c1ccc(-c2ccccc2C(=O)O)o1	/	-22	/	/	-12	/	/
Cn1c(CSc2nc3ccc(Br)cc3[nH]2)nc2ccccc21	61*	22	41*	29	19	23	57*	TIM10 conf=28
O=c1oc(-c2cccs2)nc2c1cnn2-c1ccccc1	51*	-19	47*	38	22	-11	47*	TIM10 conf=34*
CCOC(=O)c1ccc(NC(=O)Nc2ncccc2C)cc1	-8	-3	-2	-7	-8	11	/
CCOC(=O)c1ccc2ncc(C(=O)OCC)c(NCCN3CCOCC3)c2c1	23	-12	1	-2	/	23	/
COc1cc(C(=O)NCCc2cc3c(OC)ccc(OC)c3[nH]c2=O)cc(OC)c1OC	13	/	16	11	7	-12	/
O=C(Nc1ccc2oc(-c3ccncc3)nc2c1)c1ccccc1F	-4	10	36	16	-1	26	/
Cc1ccc(-c2nnc(N3CCCCCC3)c3ccccc23)cc1	60*	0	44*	25	8	35	54*	TIM10 conf=15
CN(CC(=O)Nc1cccc(F)c1)C(=O)c1cccnc1Sc1ccccc1Cl	22	-41	6	13	/	14	/
CC(C)(C)NC(=O)CCC1COc2ccccc2O1 (stereo not given)	15	-7	0	3	6	8	/
N=c1sccn1CC(=O)Nc1cc(Cl)ccc1Oc1ccccc1	66*	3	22	15	6	-1	22
Fc1ccc(-c2cc3nc(-c4ccccc4)cc(N4CCOCC4)n3n2)cc1	-7	-19	0	2	-3	28	/
CN(C(=O)COC(=O)CNC(=O)c1sc2ccccc2c1Cl)C1CCS(=O)(=O)C1 (stereo not given)	4	/	-2	7	/	11	/
CN(C)/C=C/C(=O)c1ccc(Br)s1	28	-30	-13	7	1	13	/
COc1ccc(C2CC(c3cccc(Cl)c3)=NN2c2ccc(S(N)(=O)=O)cc2)cc1 (stereo not given)	35	-21	2	16	/	/	/
COc1ccc(NC(=O)C2CCCC2)cc1S(=O)(=O)N1CCOCC1	7	/	6	-1	/	4	/
Cc1ccc(-c2nnc(N(C)C(=O)c3cccnc3)s2)cn1	-7	16	14	-2	-8	6	/
O=C(/C=C/c1c(F)cccc1Cl)N1CCc2ccccc2C1	59*	-96	12	20	9	34	59*
CN(CC(=O)Nc1ccc(N2CCOCC2)cc1)C(=O)c1ccc(CS(C)(=O)=O)cc1	6	/	-9	3	/	20	/
CC(=O)N1c2ccc(N=Cc3cc(Br)cc(Br)c3O)cc2CC1C (stereo not given)	84*	/	73*	35	/	12	87*	TIM10 conf=28
CC(C)(C)n1cnc2cc(NCc3ccc(Br)cc3)ccc21	54*	3	53*	25	6	42	69*	TIM10 conf=37*
CCc1nc2cc(C)nn2c2nc3ccccc3n12	17	26	10	6	3	-2	/
Cc1[nH]c(-c2ccc(F)cc2)cc1C(=O)N1CCN(c2ccc(Cl)cc2)CC1	73*	-53	49*	36	0	21	54*	TIM10 conf=42*
SMILES	tim23-1 inh	PfHsp90 set2	TIM10 inh	tim10-1 inh	NALP1 inh	NLRP3 yeast inh	tim23-1 confirm	others
CCN(CC)c1ccc(C(=O)NNC(=O)CCl)cc1	8	/	3	-3	13	15	/
CCOc1cc2[nH]c(=S)n(CCCC(=O)NCc3ccccn3)c(=O)c2cc1OCC	3	4	-7	5	-38	23	/
Cc1ccsc1/C=N/NC(=O)c1ccc2c(c1)OCCO2	56*	-17	49*	30	0	30	72*	TIM10 conf=52*
O=C(c1ccc([N+](=O)[O-])o1)N1CCc2ccccc2C1	59*	?	73*	38	/	21	35	TIM10 conf=73*
O=C(C1COc2ccccc2O1)N1CCN(c2ccc([N+](=O)[O-])cc2)CC1 (stereo not given)	61*	-12	43*	36	/	12	55*	TIM10 conf=47*
Cc1ccc(C(=O)Nc2cccc(Oc3ccccc3)c2)o1	58*	10	50*	20	0	22	77*	TIM10 conf=56*
O=C(/C=C/c1ccccn1)c1cc(Cl)cc(Cl)c1O	63*	-4	61*	37	1	3	24	TIM10 conf=53*
CCOc1ccccc1CN1CCN(CCCc2ccccc2)CC1CCO (stereo not given)	8	-1	1	-8	27	20	/
CN(C(=O)COC(=O)c1cc2ccccc2cc1O)c1ccccc1	62*	23	40*	25	/	27	48*	TIM10 conf=47*
COc1ccc(Br)cc1-c1nc(CCl)cs1	51*	-6	37	37	-34	23	57*
COc1ccccc1C(=O)OCCc1ccccc1	/	-7	/	/	/	/	/
Cc1cccc(N=N/C(=C\O)C(=O)c2cccs2)c1	58*	-56	43*	38	-41	17	60*	TIM10 conf=45*
O=C(CCC(F)(F)F)N1CCCC(N2CCN(c3cccc(Cl)c3)CC2)C1 (stereo not given)	/	-8	/	/	/	/	/
COc1ccc(C(C[N+](=O)[O-])c2c(-c3ccccc3)cc3ccccn23)cc1OC (stereo not given)	50*	/	31	35	8	16	62*
O=C(NCc1ccc2c(c1)OCO2)c1ccccc1	10	-26	-6	8	-37	10	/
O=C(OC1CCCCC1=O)c1cc(S(=O)(=O)N2CCOCC2)ccc1F (stereo not given)	20	4	15	25	4	15	/
CN1C(=O)/C(=C2\SC(N)=NC2=O)c2ccccc21	-14	-10	-13	14	0	15	/
Cn1c(/C(C#N)=C/c2ccncc2)nc2ccccc21	68*	-25	46*	35	6	-14	63*	TIM10 conf=19
CCOC(=O)Nc1ccc2nc(N3CCCCCC3)sc2c1	50*	0	40*	36	16	40	-29	TIM10 conf=40*
O[C@@H]1CN(Cc2ccccc2Cl)CC[C@H]1N1CCOCC1	5	8	-1	-16	6	19	/
